These results are taken from PubChem BioAssay (Tox21).

Assay [1] addresses Aryl hydrocarbon receptor (Homo sapiens) (UniProt P35869). The experiment in a line: qHTS assay to identify small molecule that activate the aryl hydrocarbon receptor (AhR) signaling pathway (AID 743085). Also: nearly all actives have a fitted effect of over 15% in size. Also: potency is read from the fitted curve at half-maximal effect.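 As to activation: HG2L7.5c1 human HepG2 liver cells with stably integrated DRE-driven firefly reporter; series mostly up to about 70 µM.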 In outline:
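AhR agonist activity is inferred from enhanced light output of a DRE-controlled firefly luciferase reporter in HepG2 cells, measured with ONE-Glo following 24 h treatment at 37C.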

The nature of assay [2]: qHTS assay to identify small molecule that activate the aryl hydrocarbon receptor (AhR) signaling pathway - cell viability counter screen (AID 743086).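 Also: HepG2 liver cells carrying the AhR DRE luciferase reporter; series mostly up to about 70 µM; nearly all actives have a fitted effect of over 45% in size.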 In outline: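 HepG2-AhR-luc (HG2L7.5c1) cells, 4000/well, were preincubated 5 h at 37C, exposed to compound in qHTS format for 24 hr at 37C, then given CellTiter-Fluor for 30 min; viability was read as fluorescence in the reporter wells.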
(In general: qHTS replaces the single test concentration by a dilution series.)

In assay [3] the target is Peroxisome proliferator-activated receptor gamma (Homo sapiens) (UniProt P37231). The experiment in a line: qHTS assay to identify small molecule agonists of the peroxisome proliferator-activated receptor gamma (PPARg) signaling pathway (AID 743094; active = well fitted activation curve with a large enough effect in the signal ratio in the repeat runs, not every such curve was filed as active; the % refers to the signal ratio). Put shortly:
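GeneBLAzer PPARg UAS-bla HEK293H cells carrying a stably integrated beta-lactamase reporter were pre-incubated 5 h at 37C, then exposed to compounds in DMSO for 17 h at 37C; LiveBLAzer B/G FRET substrate was added for 1 h at room temperature and fluorescence read.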

Assay [4] shares this target. The experiment in a line: qHTS assay to identify small molecule antagonists of the peroxisome proliferator-activated receptor gamma (PPARg) signaling pathway (AID 743191; calls by dose curve; also: nearly all actives have a fitted effect of over 30% in size; also: potency is read from the fitted curve at half-maximal effect). Put shortly:
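GeneBLAzer PPARg UAS-bla HEK293H cells carrying a UAS-driven beta-lactamase reporter were plated at 3000 cells/well, preincubated 5 h at 37C, then given compound for 17 h at 37C; LiveBLAzer B/G FRET substrate was read after 1 h at room temperature.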

Assay [5] is described as follows: qHTS assay for small molecule agonists of the antioxidant response element (ARE) signaling pathway - cell viability counter screen (AID 743203; calls by dose curve; also: nearly all actives have a fitted effect of over 55% in size). Put shortly:
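CellSensor ARE-bla HepG2 cells, 2,000 per well, rested 5 hrs at 37C/5% CO2, then exposed to compound in DMSO for 16 hrs; viability read as CellTiter-Glo luminescence after 30 min at room temperature, in the reporter wells.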

Assay [6] is described as follows: qHTS assay for small molecule activators of the heat shock response signaling pathway - cell viability counter screen (AID 743209). Also: nearly all actives have a fitted effect of over 50% in size. Put shortly:
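CellSensor HSE-bla HeLa cells, plated overnight at 37 C/5% CO2, were exposed to compounds in DMSO for 5 h at 37 C. Viability was then read in the same wells by CellTiter-Glo luminescence after 30 min at room temperature.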

Assay [7] in a line: qHTS assay for small molecule activators of the heat shock response signaling pathway (AID 743210; active = well fitted activation curve with a large enough effect in the signal ratio in the repeat runs, with a control signal flat, not every such curve was filed as active; the % refers to the signal ratio;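 also: HeLa cells with beta-lactamase reporter driven by heat shock elements; series mostly up to about 63 µM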). In outline: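 Reporter gene assay: HeLa cells stably bearing an HSE-bla construct, compound treatment 5 h at 37 C, LiveBLAzer substrate 2.5 h at RT, fluorescence intensity.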
Assay [8] is described as follows: qHTS assay to identify small molecule agonists of the peroxisome proliferator-activated receptor delta (PPARd) signaling pathway - cell viability counter screen (AID 743211). Also: nearly all actives have a fitted effect of over 55% in size. Put shortly: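 qHTS cell viability: PPARd-bla HEK293H; 17 h cpd, 37C; CellTiter-Glo, luminescence at 30 min RT.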
The target of assay [9] is Peroxisome proliferator-activated receptor delta (Homo sapiens) (UniProt Q03181). Put plainly: qHTS assay to identify small molecule agonists of the peroxisome proliferator-activated receptor delta (PPARd) signaling pathway (AID 743212; calls by dose curve). In outline: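 A PPARd-bla HEK293H line with beta-lactamase under an Upstream Activator Sequence is treated with compounds at 37 C. Substrate loading for 2 h at room temperature precedes the fluorescence measurement.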

The nature of assay [10]: qHTS assay to identify small molecule antagonists of the peroxisome proliferator-activated receptor delta (PPARd) signaling pathway - cell viability counter screen (AID 743213). Also: nearly all actives have a fitted effect of over 50% in size. Put shortly: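 HEK293H PPARd UAS-bla cells, 5 h pre-incubation, compound + L165041 300 nM final, 17 h 37 C; B/G FRET substrate 2 h RT; then CellTiter-Glo 30 min RT, luminescence.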
The target in assay [11] is Bile acid receptor (Homo sapiens) (UniProt Q96RI1). The experiment in a line: qHTS assay to identify small molecule antagonists of the farnesoid-X-receptor (FXR) signaling pathway (AID 743217; active = well fitted inhibition curve with a large enough effect in the signal ratio in the repeat runs, not every such curve was filed as active; the % refers to the signal ratio). Put shortly:
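FXR-UAS-bla HEK 293T cells pre-incubated 5 h at 37 °C, then exposed to compounds with chenodeoxycholic acid (50 uM final) for 16 h at 37 °C. Beta-lactamase reporter read by LiveBLAzer B/G FRET substrate fluorescence after 2 h at room temperature.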

The target is the same in assay [12]. Put plainly: qHTS assay to identify small molecule agonists of the farnesoid-X-receptor (FXR) signaling pathway (AID 743220; active = well fitted activation curve with a large enough effect in the signal ratio in the repeat runs, not every such curve was filed as active; the % refers to the signal ratio). Put shortly: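 Beta-lactamase reporter under UAS control in GeneBLAzer FXR HEK 293T cells (5000/well) measured with LiveBLAzer FRET substrate after 2 h at room temperature. Compound exposure lasted 16 h at 37C.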
The nature of assay [13]: qHTS assay to identify small molecule antagonists of the farnesoid-X-receptor (FXR) signaling pathway - cell viability counter screen (AID 743221; active = well fitted cell-killing curve with a large enough effect in the repeat runs, not every such curve was filed as active; also: nearly all actives have a fitted effect of over 50% in size). Put shortly: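 After a 5 h settling period, FXR-bla HEK 293T cells receive compound and chenodeoxycholic acid (50 uM final) and incubate 16 h at 37 C; CellTiter-Glo luminescence, read after 30 min at room temperature, reports cell viability.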

The target in assay [14] is Vitamin D3 receptor (Homo sapiens) (UniProt P11473). Put plainly: qHTS assay to identify small molecule antagonists of the vitamin D receptor (VDR) signaling pathway (AID 743223; active = well fitted inhibition curve with a large enough effect in the signal ratio in the repeat runs, not every such curve was filed as active; the % refers to the signal ratio). In outline:
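Reporter line VDR-bla; stimulus 1alpha,25-(OH)2 vitamin D3, 3 nM final; compound co-addition, 16 h 37C/5% CO2; LiveBLAzer B/G substrate 2 h RT; fluorescence intensity.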

A short description of assay [15]: qHTS assay to identify small molecule agonists of the vitamin D receptor (VDR) signaling pathway - cell viability counter screen (AID 743224). Also: series mostly up to about 63 µM; nearly all actives have a fitted effect of over 50% in size. Put shortly: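 VDR-bla cells were preincubated 4 h at 37C/5% CO2, then exposed to compounds for 16 h. After the 2 h room-temperature bla FRET read, CellTiter-Glo was added to the same wells and luminescence read after 30 min.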

A short description of assay [16]: qHTS assay to identify small molecule antagonists of the peroxisome proliferator-activated receptor gamma (PPARg) signaling pathway - cell viability counter screen (AID 743194). Also: nearly all actives have a fitted effect of over 55% in size. Put shortly:
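PPARg-UAS-bla HEK293H cells were plated, rested 5 h at 37 C, then treated with compounds plus rosiglitazone (50 nM final) for 17 h at 37 C; viability was then read by CellTiter-Glo luminescence after 30 min at room temperature.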

Assay [17] in a line: qHTS assay for small molecule agonists of the antioxidant response element (ARE) signaling pathway (AID 743202; active = well fitted activation curve with a large enough effect in the signal ratio in the repeat runs, not every such curve was filed as active; the % refers to the signal ratio). In outline: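 Compounds delivered in DMSO to ARE-bla HepG2 cells (2,000 cells/well, pre-incubated 5 h) and left 16 h at 37 C. LiveBLAzer B/G FRET substrate then added for 2 h at RT before fluorescence reading.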
In assay [18] the target is Peroxisome proliferator-activated receptor delta (Homo sapiens) (UniProt Q03181). Put plainly: qHTS assay to identify small molecule antagonists of the peroxisome proliferator-activated receptor delta (PPARd) signaling pathway (AID 743215; active = well fitted inhibition curve with a large enough effect in the signal ratio in the repeat runs, not every such curve was filed as active; the % refers to the signal ratio;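 also: cells stimulated with agonist L165041 at 300 nM final during compound exposure; series mostly up to about 62 µM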). Put shortly:
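PPARd UAS-bla HEK293H cells were pre-incubated 5 h at 37 C, then given test compounds in DMSO plus agonist L165041 (300 nM final). After 17 h at 37 C, beta-lactamase FRET substrate was added; fluorescence read after 2 h at room temperature.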

Assay [19] can be described thus: qHTS assay to identify small molecule agonists of the farnesoid-X-receptor (FXR) signaling pathway - cell viability counter screen (AID 743218). Also: nearly all actives have a fitted effect of over 45% in size. Put shortly:
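FXR-UAS-bla HEK 293T cells, plated 5 h at 37 C, were exposed to compounds for 16 h at 37 C. CellTiter-Glo was then added to the same wells as the bla readout; luminescence read after 30 min at room temperature.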

Assay [20] addresses Vitamin D3 receptor (Homo sapiens) (UniProt P11473). The experiment in a line: qHTS assay to identify small molecule agonists of the vitamin D receptor (VDR) signaling pathway (AID 743222; calls by dose curve). In outline: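 VDR-bla cells were plated 4 h at 37C/5% CO2, then exposed to compounds in DMSO for 16 h. After LiveBLAzer B/G FRET substrate addition and 2 h at room temperature, beta-lactamase reporter fluorescence was read.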

Values joined by “and” are separate entries in the source; they are usually repeats but may differ in a detail not shown here. Equal values may be shown once. Inconclusive results are not listed. A number with no mark means an inactive call. Active and inactive are the calls of the source. Unless noted, calls follow the shape of the dose curve; as a rule, active = well fitted curve in the direction sought with a large enough effect in the repeat runs; inconclusive = weak or mixed curves; inactive = no such curve, though single readings can be large; an effect the other way counts as inactive or inconclusive.

Chain of Aryl hydrocarbon receptor (Homo sapiens) (P35869 whole entry, looked up): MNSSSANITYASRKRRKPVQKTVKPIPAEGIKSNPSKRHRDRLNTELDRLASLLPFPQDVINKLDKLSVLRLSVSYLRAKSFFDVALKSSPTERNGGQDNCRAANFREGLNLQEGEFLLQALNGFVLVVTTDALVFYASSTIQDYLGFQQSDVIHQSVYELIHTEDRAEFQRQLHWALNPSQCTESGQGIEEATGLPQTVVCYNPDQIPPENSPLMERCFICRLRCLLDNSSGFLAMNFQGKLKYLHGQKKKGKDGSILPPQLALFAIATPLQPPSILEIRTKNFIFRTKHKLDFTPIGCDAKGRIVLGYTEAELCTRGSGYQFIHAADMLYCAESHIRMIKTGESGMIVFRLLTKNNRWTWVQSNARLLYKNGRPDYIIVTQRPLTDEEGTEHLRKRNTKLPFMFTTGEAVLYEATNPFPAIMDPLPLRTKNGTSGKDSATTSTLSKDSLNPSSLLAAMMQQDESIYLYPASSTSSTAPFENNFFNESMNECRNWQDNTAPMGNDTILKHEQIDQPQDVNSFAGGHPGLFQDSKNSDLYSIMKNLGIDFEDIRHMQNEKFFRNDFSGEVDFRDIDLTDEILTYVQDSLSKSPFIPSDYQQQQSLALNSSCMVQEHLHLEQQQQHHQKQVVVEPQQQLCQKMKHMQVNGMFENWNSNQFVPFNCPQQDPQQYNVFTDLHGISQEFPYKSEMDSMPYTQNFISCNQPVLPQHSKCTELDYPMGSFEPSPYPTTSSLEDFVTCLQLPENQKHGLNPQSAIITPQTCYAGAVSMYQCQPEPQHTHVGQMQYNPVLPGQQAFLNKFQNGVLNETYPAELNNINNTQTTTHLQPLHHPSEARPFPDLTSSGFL
Chain of Bile acid receptor (Homo sapiens) (Q96RI1 whole entry, looked up): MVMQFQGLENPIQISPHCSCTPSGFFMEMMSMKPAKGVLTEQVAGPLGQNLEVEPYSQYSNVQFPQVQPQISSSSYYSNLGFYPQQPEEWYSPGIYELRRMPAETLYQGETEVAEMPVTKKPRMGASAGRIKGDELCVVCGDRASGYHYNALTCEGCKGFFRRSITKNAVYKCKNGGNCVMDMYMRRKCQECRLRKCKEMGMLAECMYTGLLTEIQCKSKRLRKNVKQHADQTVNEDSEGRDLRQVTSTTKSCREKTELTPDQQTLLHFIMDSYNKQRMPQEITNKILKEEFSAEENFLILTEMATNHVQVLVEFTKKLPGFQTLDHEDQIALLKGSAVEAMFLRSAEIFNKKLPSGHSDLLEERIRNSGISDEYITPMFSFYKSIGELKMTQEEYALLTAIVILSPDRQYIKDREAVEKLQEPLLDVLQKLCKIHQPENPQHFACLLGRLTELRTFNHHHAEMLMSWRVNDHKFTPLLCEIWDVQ
Chain of Vitamin D3 receptor (Homo sapiens) (P11473 whole entry, looked up): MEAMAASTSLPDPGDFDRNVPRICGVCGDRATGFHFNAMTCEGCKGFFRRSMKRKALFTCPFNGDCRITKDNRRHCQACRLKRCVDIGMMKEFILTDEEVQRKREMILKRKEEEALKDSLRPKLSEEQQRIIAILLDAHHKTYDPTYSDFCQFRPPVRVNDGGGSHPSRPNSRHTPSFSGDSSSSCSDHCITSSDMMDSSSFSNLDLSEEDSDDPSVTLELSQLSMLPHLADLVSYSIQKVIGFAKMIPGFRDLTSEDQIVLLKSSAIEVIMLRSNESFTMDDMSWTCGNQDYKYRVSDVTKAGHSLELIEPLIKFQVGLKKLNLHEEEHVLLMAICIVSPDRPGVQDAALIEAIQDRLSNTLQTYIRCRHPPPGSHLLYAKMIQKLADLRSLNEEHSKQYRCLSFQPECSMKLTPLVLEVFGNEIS
Chain of Peroxisome proliferator-activated receptor delta (Homo sapiens) (Q03181 whole entry, looked up): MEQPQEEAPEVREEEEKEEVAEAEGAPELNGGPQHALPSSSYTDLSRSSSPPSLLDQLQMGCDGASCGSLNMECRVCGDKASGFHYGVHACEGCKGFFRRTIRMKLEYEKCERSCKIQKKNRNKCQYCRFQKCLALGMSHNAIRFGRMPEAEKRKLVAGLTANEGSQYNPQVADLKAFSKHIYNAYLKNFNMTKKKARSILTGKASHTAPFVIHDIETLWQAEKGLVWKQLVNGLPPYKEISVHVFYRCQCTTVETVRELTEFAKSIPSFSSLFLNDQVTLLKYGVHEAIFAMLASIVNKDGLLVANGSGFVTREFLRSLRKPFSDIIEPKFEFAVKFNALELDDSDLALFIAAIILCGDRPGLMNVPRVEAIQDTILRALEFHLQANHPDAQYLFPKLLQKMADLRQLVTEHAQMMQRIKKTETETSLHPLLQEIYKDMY
Chain of Peroxisome proliferator-activated receptor gamma (Homo sapiens) (P37231 whole entry, looked up): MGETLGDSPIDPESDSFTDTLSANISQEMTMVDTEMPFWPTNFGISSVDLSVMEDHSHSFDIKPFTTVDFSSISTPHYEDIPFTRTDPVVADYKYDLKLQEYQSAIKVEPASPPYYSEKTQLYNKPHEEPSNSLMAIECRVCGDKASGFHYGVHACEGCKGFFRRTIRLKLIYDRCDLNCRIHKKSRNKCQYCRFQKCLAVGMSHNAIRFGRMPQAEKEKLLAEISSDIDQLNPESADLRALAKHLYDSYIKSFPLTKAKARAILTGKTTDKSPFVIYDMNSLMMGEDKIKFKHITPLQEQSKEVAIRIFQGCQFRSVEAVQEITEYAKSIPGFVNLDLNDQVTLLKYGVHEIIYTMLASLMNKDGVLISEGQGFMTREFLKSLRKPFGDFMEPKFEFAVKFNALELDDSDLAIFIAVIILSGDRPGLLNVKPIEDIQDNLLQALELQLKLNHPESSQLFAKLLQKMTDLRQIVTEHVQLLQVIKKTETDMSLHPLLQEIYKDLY

As for `O=C(c1ccccc1O)c1ccccc1O`, the Potency entry in [1], in assay [2] and in [3] was “inactive” in each case. The Potency in assay [4] was 43.2 µM (active). Further, the result in assay [5], in [6], in [7], in assay [8], in assay [9] and in [10] was inactive. For the same molecule, the result in [11], in assay [12], in assay [13], in assay [14] and in assay [15] was inactive.
Turning to `O=C(O)CNC(=O)c1ccc(CO)o1`, the Potency entry in assay [1], in assay [2], in assay [3] and in assay [17] was “inactive” throughout. In addition, the outcome in assay [16], in [5], in assay [6], in assay [7], in assay [8] and in [9] was inactive. Further, the molecule was classed as inactive in assay [18], in assay [19], in assay [13] and in assay [15].
As to `Cc1ccccc1N=C(N)N=C(N)N`, the Potency entry in assay [1], in assay [2], in [3] and in assay [17] was “inactive” each time. Further, the molecule was called inactive in [16], in assay [5], in assay [6], in [7], in assay [8] and in assay [9]. The molecule was classed as inactive in assay [10], in assay [18], in assay [13], in [20] and in assay [15].
As for `CC(=O)c1cnccn1`, the Potency entry in [1], in assay [2], in assay [3] and in [17] was “inactive” throughout. In addition, the molecule was classed as inactive in [16], in [5], in [6], in assay [7], in assay [8] and in assay [9]. Further, the result in assay [10], in assay [18], in assay [11], in assay [19], in assay [12] and in assay [13] was inactive. The molecule was called inactive in assay [20], in assay [14] and in assay [15].
As to `CN1CC(=O)N/C1=N/C(=O)Nc1cccc(Cl)c1`, the Potency in assay [1] is 26.6 µM (active) and 1.68 µM (active). Besides, the Potency entry in assay [2], in assay [3] and in assay [4] was “inactive” in each case. The molecule was classed as inactive in assay [16], in assay [5], in [6], in assay [7], in [8] and in assay [10]. Besides, the call in assay [19], in [13], in [20], in assay [14] and in [15] was inactive.
As for `CCCCCCCCN1CCCC1=O`, the Potency entry in assay [1], in assay [2], in [3] and in assay [4] was “inactive” each time. Besides, the result in assay [16], in assay [5], in [6], in assay [7], in [8] and in [10] was inactive. Moreover, the molecule was called inactive in [11], in assay [13], in assay [20] and in assay [15].
With `c1coc(CNc2ncnc3nc[nH]c23)c1`, the Potency result in assay [1], in assay [2] and in assay [3] was “inactive” throughout. Besides, the result in assay [16], in [5], in assay [6], in assay [7], in [8] and in [9] was inactive. Further, the call in assay [10], in [18], in [19], in [13], in assay [20] and in [14] was inactive. Moreover, the molecule was classed as inactive in assay [15].
As for `OCCCCCO`, the Potency result in assay [1], in assay [2], in [3] and in assay [4] was “inactive” throughout. The call in [5], in [6], in [7], in [9], in assay [10] and in assay [18] was inactive. Also, the result in [19], in assay [13] and in [15] was inactive.
Turning to `C=CC(C)(CCC=C(C)C)OC(=O)CC` (configuration not stated), the Potency result in assay [1], in [2], in assay [3] and in assay [17] was “inactive” throughout. Moreover, the molecule was called inactive in assay [16], in assay [5], in assay [6], in assay [7], in [8] and in [11]. For the same molecule, the molecule was called inactive in assay [19], in [12], in assay [13], in [20], in assay [14] and in [15].
